Experimental data: PubChem BioAssay AID589 (National Center for Advancing Translational Sciences (NCATS), 2007)
Hit rate of the full screen: of about 59,000 compounds, about 6,200 (11%) were called active. Another 9% or so got no clear call; they are omitted. The sample holds actives, similar compounds and a random draw of the others, so the mix is not that of the screen. Cut-off read from the data, not from the text of the source: active = max dye-equivalent concentration above about 10 nM; inconclusive = mostly about 1.1 nM to 9.6 nM; inactive = weaker than that.

Assay: qHTS Assay for Spectroscopic Profiling in 4-MU Spectral Region
Settings: compound autofluorescence, 340/450 nm, 4-MU equivalents; stronger effect = higher value
In short: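 Intrinsic fluorescence at 340/450 nm (ex/em) was read after 15 min at room temperature in pH 8.0, 100 mM Tris. Each compound concentration expressed as 4-MU-equivalent concentration from a six-point 4-MU standard series on each plate.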

Max dye-equivalent concentration, inactive:
Cc1c(C(=O)NCCN2CCOCC2)sc2nc(-c3ccc(F)cc3)cn12
Cc1ccc2[nH]c3c(c2c1)CN(C(=O)CN1CCN(c2ccccc2)CC1)CC3
Cc1nn(-c2ccccc2)c2[nH]c(C(F)(F)F)cc(=O)c12
O=C(CN1C(=O)NC2(CCCCC2)C1=O)NCCC1=CCCCC1
CCS(=O)(=O)NCCc1ccc(OC)c(OC)c1
O=C(O)CCCc1ccccc1
CN(C)C(=O)c1ccc(-c2cncnc2Nc2ccccc2)cc1
COc1ccc(OC)c(NC(=O)CSc2nc3cccnc3n2C)c1
Cc1ccc(-c2noc(CCC(N)=O)n2)cc1
COC(=O)c1ccc(NC(=O)C(C)N2C(=O)c3ccccc3C2=O)cc1 (centres undefined)
COc1ccc(CNC(=O)c2c(C)cc(=O)oc2C)cc1OC
CC1(C)Oc2ccc(C(=O)N3CCOCC3)cc2N(CC(=O)Nc2ccccc2)C1=O
O=C(c1csnn1)N1CCC[C@@]2(CCN(c3cccc(-c4ccccc4)c3)C2)C1
COC(=O)c1sc(=S)n(-c2ccccc2)c1N
COc1ccc(CCn2nnnc2C(c2ccccc2)N2CCN(C)CC2)cc1OC (centres undefined)
CC1(C)CC(=O)NC=C(c2ccccc2)C1
CCOC(=O)c1ccc(NC(=O)CSc2ncccn2)cc1
Cc1cc(C)c(C#N)c(SCc2ccc3c(c2)OCO3)n1
Clc1ccc(C=Nc2ccc3c(c2)Cc2ccccc2-3)c(Cl)c1
Cc1cc(Cl)c(S(=O)(=O)NCC2CCCO2)cc1OCC(N)=O (centres undefined)
CCOC(=O)C1(Cc2ccc(O)cc2)NC(c2ccccc2F)C2C(=O)N(C)C(=O)C21 (centres undefined)
Nc1ccc(SCCN2C(=O)c3ccccc3C2=O)cc1
C/C(Cl)=C\Cn1c(Nc2cccc(C)c2)nc2c1c(=O)n(C)c(=O)n2C
COc1ccc(C(=O)N2CCC3(CC2)CCN(c2ccccn2)CC3)cc1
Cn1c(=O)n(CCc2ccccc2)c(=O)c2c1nc1n2CCCN1c1ccccc1
CCc1c(C)c2c(C)[nH]nc2oc1=O
O=C(O)[C@H](CCc1ccccn1)c1ccccc1
N#Cc1nc(-c2ccc(OCc3ccccc3)cc2)oc1NCCCN1CCOCC1
COC(=O)Cn1cc(C(=O)c2cccs2)c2ccccc21
Cc1nn(Cc2ccccc2)c(Cl)c1C(=O)OC1CCOC1=O (centres undefined)
O=c1c(-c2ccc(F)cc2)nc2cncnc2n1-c1ccccc1
N#Cc1c(NC(=O)CSc2nc3ccccc3c(=O)n2Cc2ccco2)sc2c1CCCC2
O=C(Nc1cccc(Cl)c1)OCc1ccccn1
CCc1cc2c(=O)c(-c3ccon3)c(N)oc2cc1OC
Cc1cccc(NC(=O)CSc2nnc(CCCCCNC(=O)OC(C)(C)C)o2)c1C
COCCNc1ccnc(-c2cccc(NS(C)(=O)=O)c2)n1
Cc1nn(-c2ccccc2)c2c1C(=O)NC(=O)C(C)(C)C2
Cc1nc(CNS(=O)(=O)c2cccnc2)cs1
Cc1cc(C)c2nc3c(c([C@H](O)[C@@H]4CCCCN4)c2c1)CC/C3=C/c1ccc(Cl)cc1
CC(=O)Nc1ccc(S(=O)(=O)N2CCN(CCCOc3cc(C)ccc3C)CC2)cc1
O=C(CNS(=O)(=O)c1cccc(C(F)(F)F)c1)Nc1ccccc1F
COc1ccccc1N1CCN(C(=O)Cn2nnc(-c3cccs3)n2)CC1
CC[C@]1(O)CC2CN(CCc3c([nH]c4ccccc34)[C@@](C(=O)OC)(c3cc4c(cc3OC)N(C=O)[C@H]3[C@@](O)(C(=O)OC)[C@H](OC(C)=O)[C@]5(CC)C=CCN6CC[C@]43[C@@H]65)C2)C1 (some centres undefined)
CC(=O)Nc1cccc(Oc2cc(C#N)c(C#N)cc2N2CCOCC2)c1

Max dye-equivalent concentration, active:
Fc1ccc(-c2ccc(-c3nn4c(-c5ccco5)nnc4s3)o2)cc1 51 nM
CCOC(=O)C1=C(C)NC(C)=C(C(=O)OCC)C1c1ccccn1 290 nM
Cn1c(SCc2c(F)cccc2Cl)nnc1-c1cnccn1 17 nM
CCOC(=O)c1cc(-c2nnc(-c3cc(OC)c(OC)c(OC)c3)o2)c(C)nc1C 24 nM
Cc1cccn2c(=O)c3cc(C(=O)N4COCC4(C)C)n(C)c3nc12 970 nM
CCC(c1nnnn1Cc1ccccc1)N(Cc1cc2cc(OC)ccc2[nH]c1=O)CC1CCCO1 (centres undefined) 32 nM
COc1ccccc1Cc1nc(-c2ccc(C)cc2)no1 16 nM
C/C(N)=C(\C#N)C(=O)NCCc1ccccn1 46 nM
COc1ccc(NS(=O)(=O)c2ccc(NC(=O)C(C)(C(F)(F)F)C(F)(F)F)cc2)nn1 20 nM
CCCCc1cc(=O)oc2cc(C)cc(OCc3nn[nH]n3)c12 59 nM
